Outcome and AC50 data for 30 compounds are collected here from PubChem BioAssay (EPA / NIEHS).

Molecules are shown by their SMILES. Calls of active or inactive are those of the source. Rule for the calls: active = hit-call score of the fitted dose curve at least 0.9, where 1 is the maximum; inactive = score below 0.9.

Assay [1] is described as follows: ATG_ERE_CIS: Attagene CIS-FACTORIAL HepG2 Assay for Estrogen Response Element (ERE) (AID 2282940). The note with it: HepG2 ERE cis-reporter, Attagene RNA transcript; actives raise or lower the signal. A digest of the protocol:
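After 24 h compound treatment, RNA from transfected HepG2 cells was reverse-transcribed, reporter cDNA PCR-amplified, FAM-labelled, HpaI-cut and resolved by capillary electrophoresis. ERE-driven cis reporter transcripts reflect endogenous factors; gain or loss scored against DMSO.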

A short description of assay [2]: ATG_Ets_CIS: Attagene CIS-FACTORIAL HepG2 Assay for human Erythroblast Transformation Specific (ETS) (AID 2282941). As to conditions: HepG2 ETS cis-reporter transcription, actives raise or lower the signal. In a few lines:
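Bidirectional fit versus DMSO of reporter mRNA signal, detected by RT-PCR and capillary electrophoresis in HepG2 cells transiently transfected with cis-element reporters and dosed 24 h.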

Assay [3] has as its target Hepatocyte nuclear factor 3-beta (Homo sapiens) (UniProt Q9Y261). As to the kind of experiment: ATG_FoxA2_CIS: Attagene CIS-FACTORIAL HepG2 Assay for human Forkhead box A2 (FOXA2) (AID 2282942). The note with it: HepG2 cis-reporter transcription factor activity, 24 h; actives raise or lower the signal. In a few lines:
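Readout: fluorescent reporter transcripts resolved by capillary electrophoresis after RT-PCR. Transiently transfected HepG2, 24 h compound exposure, endogenous TF activity at cis promoter elements. Gain or loss of signal fitted relative to DMSO.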

Assay [4] is described as follows: ATG_FoxO_CIS: Attagene CIS-FACTORIAL HepG2 Assay for human Forkhead box O (FoxO) (AID 2282943). The note with it: HepG2 Attagene cis-reporter, FoxO element, mRNA; actives raise or lower the signal. In a few lines: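 24 h chemical exposure, HepG2 with transient cis-MRTU transfection. RNA extraction, oligo(dT) RT, reporter-specific PCR, primer-extension labelling, HpaI digestion, CE fragment analysis; bidirectional fit, DMSO baseline.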

The nature of assay [5]: ATG_GATA_CIS: Attagene CIS-FACTORIAL HepG2 Assay for human GATA Binding Protein (AID 2282944). As to conditions: HepG2 GATA cis-element reporter, Attagene multiplex mRNA; actives raise or lower the signal. A digest of the protocol:
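Reporter transcripts from a GATA cis-regulated unit, among multiplexed reporters in transfected HepG2 cells, were measured by RT-PCR with capillary electrophoresis after 24 h dosing. Induction or loss scored relative to DMSO.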

Assay [6] is described as follows: ATG_GLI_CIS: Attagene CIS-FACTORIAL HepG2 Assay for human Zinc Finger Protein GLI1 (AID 2282945). The note with it: HepG2, Attagene cis-factorial reporter mRNA, GLI element; actives raise or lower the signal. In a few lines: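 HepG2 cells transiently transfected with cis-promoter multiplexed reporter units report endogenous transcription factor activity. After 24 h chemical exposure, reporter mRNA was quantified by RT-PCR, 6-FAM labelling, HpaI digestion and capillary electrophoresis, with bidirectional fitting against DMSO.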

For assay [7], the target named is Bile acid receptor (Homo sapiens) (UniProt Q96RI1). As to the kind of experiment: ATG_IR1_CIS: Attagene CIS-FACTORIAL HepG2 Assay for human Nuclear Receptor Subfamily 1 Group H Member 4 (NR1H4), IR1 submotif (AID 2282946). The note with it: IR1 reporter transcription, actives raise or lower the signal. A digest of the protocol: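 Readout: reporter transcript levels by RT-PCR with fluorescent capillary electrophoresis, from HepG2 cells transiently transfected with multiplexed cis-regulated reporters and dosed 24 h. Gain- or loss-of-signal fitted versus DMSO negative control.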
Chain of Bile acid receptor (Homo sapiens) (Q96RI1 whole entry, looked up): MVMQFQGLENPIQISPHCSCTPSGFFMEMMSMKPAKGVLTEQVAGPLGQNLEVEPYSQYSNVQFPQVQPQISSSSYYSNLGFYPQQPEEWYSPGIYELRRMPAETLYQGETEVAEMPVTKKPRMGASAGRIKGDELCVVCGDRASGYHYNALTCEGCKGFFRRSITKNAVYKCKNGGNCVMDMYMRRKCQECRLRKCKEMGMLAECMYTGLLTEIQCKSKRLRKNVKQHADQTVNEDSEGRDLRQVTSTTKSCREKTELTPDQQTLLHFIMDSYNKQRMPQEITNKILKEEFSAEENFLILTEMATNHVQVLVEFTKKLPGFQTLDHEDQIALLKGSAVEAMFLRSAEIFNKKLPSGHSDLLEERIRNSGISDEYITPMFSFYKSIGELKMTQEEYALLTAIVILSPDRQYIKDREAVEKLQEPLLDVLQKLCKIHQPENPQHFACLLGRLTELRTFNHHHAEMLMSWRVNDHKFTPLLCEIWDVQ

The nature of assay [8]: ATG_GRE_CIS: Attagene CIS-FACTORIAL HepG2 Assay for human Glucocorticoid Response Elements (GRE) (AID 2282947). The note with it: HepG2 GRE cis-reporter, Attagene multiplex mRNA; actives raise or lower the signal. In a few lines: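 Cells (HepG2) bearing transfected cis-promoter reporter transcription units were treated with chemical for 24 hours. Reporter mRNA was measured via RT-PCR with capillary electrophoresis, and activity was fitted in both directions relative to DMSO.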

Assay [9] in a line: ATG_ISRE_CIS: Attagene CIS-FACTORIAL HepG2 Assay for human Interferon Regulatory Factor 1 (IRF1) binding to an Interferon-Stimulated Response Element (ISRE) (AID 2282948). As to conditions: HepG2 ISRE cis-reporter (Attagene), mRNA transcription readout; actives raise or lower the signal. In a few lines: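 Uses HepG2 liver cells transfected with cis-regulated reporters and measures mRNA 24 h post-dosing through RT-PCR, primer-extension labelling and capillary electrophoresis, with DMSO as negative control.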

Chain of Hepatocyte nuclear factor 3-beta (Homo sapiens) (Q9Y261 whole entry, looked up): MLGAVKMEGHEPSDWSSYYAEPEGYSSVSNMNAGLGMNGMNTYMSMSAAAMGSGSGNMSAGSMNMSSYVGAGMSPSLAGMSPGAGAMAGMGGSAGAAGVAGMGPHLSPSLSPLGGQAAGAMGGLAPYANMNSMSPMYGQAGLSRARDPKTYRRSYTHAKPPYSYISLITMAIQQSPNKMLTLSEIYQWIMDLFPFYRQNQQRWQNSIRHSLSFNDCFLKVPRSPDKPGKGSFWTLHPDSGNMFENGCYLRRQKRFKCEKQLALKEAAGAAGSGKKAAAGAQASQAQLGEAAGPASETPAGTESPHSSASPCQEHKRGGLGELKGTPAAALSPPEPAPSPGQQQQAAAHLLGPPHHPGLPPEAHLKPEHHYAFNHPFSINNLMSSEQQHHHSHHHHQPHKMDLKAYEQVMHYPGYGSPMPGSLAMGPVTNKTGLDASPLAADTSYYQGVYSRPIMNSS

On to `O=C(NC(=O)c1c(F)cccc1F)Nc1cc(Cl)c(OC(F)(F)C(F)C(F)(F)F)cc1Cl` (stereo not given), for which the result in [1], in assay [2], in [3], in [4], in assay [5] and in assay [6] was inactive. The compound was called inactive in [7], in assay [8] and in assay [9].

With `BrCCCCBr`, the result in [1], in [2], in assay [3], in [4], in assay [5] and in [6] was inactive. Besides, the outcome in [8] and in assay [9] was inactive.

`N#Cc1cccnc1`: the result in assay [1], in [2], in assay [3], in [4], in assay [5] and in assay [6] was inactive. In addition, the compound was called inactive in assay [7], in assay [8] and in [9].

For the compound `C#CCO`, the outcome in [1], in assay [2], in assay [4], in [5], in assay [6] and in assay [8] was inactive. The compound was called inactive in assay [9].

Consider `C=CC(Cl)CCl` (stereo not given), for which the outcome in assay [2], in assay [3], in [4], in assay [5], in assay [6] and in assay [7] was inactive. Besides, the compound was classed as inactive in assay [8] and in assay [9].

As usually defined, the AC50 is the concentration at which the activity in the assay is half-maximal. `CCCCCCCCCCCCCCC(Br)C(=O)O` (stereo not given): the compound was called inactive in [1], in [2], in assay [4], in assay [5], in assay [7] and in [9]. Moreover, the AC50 in assay [6] is 137 µM (active).

Turning to `Clc1cccc(Cl)c1Cl`, the compound was called inactive in assay [2], in [3], in [4], in [5], in assay [6] and in assay [8]. Moreover, the compound was classed as inactive in [9].

`CN(C1CCCCC1)C1CCCCC1`: the call in [1], in [2], in assay [3], in assay [4], in assay [5] and in assay [6] was inactive. Besides, the compound was classed as inactive in [8] and in assay [9].

For the compound `COCCl`, the call in assay [2], in [3], in [4], in [5], in assay [6] and in [7] was inactive. The result in assay [8] was inactive.

As to `CCOC(=O)Cc1ccccc1`, the result in [1], in assay [2], in assay [3], in assay [4], in assay [5] and in assay [6] was inactive. Further, the result in [7] and in [8] was inactive.

For `OCCN(CCO)CCO`, the compound was called inactive in [2], in assay [3], in assay [4], in assay [5], in [6] and in [9].

Regarding `CNC(=O)N(C)c1nc2ccccc2s1`, the outcome in assay [2], in assay [4], in [5], in assay [6], in assay [7] and in assay [8] was inactive. Further, the compound was called inactive in assay [9].

`C[CH2][Hg][S]c1ccccc1C(=O)O`: the AC50 in [2] is 3.71 µM (active); in assay [4], 2.29 µM (active); in assay [5], 1.99 µM (active); in [9], 6.49 µM (active). The call in assay [3], in assay [6], in assay [7] and in assay [8] was inactive.

Regarding `Nc1nc(N)nc(Cl)n1`, the result in [1], in assay [2], in assay [3], in assay [4], in [5] and in assay [6] was inactive. Besides, the compound was classed as inactive in assay [8] and in assay [9].

As for `Cc1ccc(CCl)cc1`, the outcome in [1], in [2], in assay [4], in assay [5], in assay [6] and in [7] was inactive. Further, the compound was classed as inactive in assay [8] and in assay [9].

`C#C[C@]1(O)CC[C@H]2[C@@H]3CCC4=CC(=O)CC[C@]4(C)[C@H]3CC[C@@]21C`: the compound was classed as inactive in assay [2], in assay [3], in assay [4], in [5], in [6] and in [7]. Also, the compound was classed as inactive in assay [8] and in assay [9].

Turning to `C=C(C)C(=O)OCC(CC)CCCC` (stereo not given), the result in assay [1], in [2], in [4], in assay [5], in assay [6] and in [8] was inactive. For the same compound, the compound was called inactive in assay [9].

For the compound `CC(O)(CS(=O)(=O)c1ccc(F)cc1)C(=O)Nc1ccc(C#N)c(C(F)(F)F)c1` (stereo not given), the compound was called inactive in assay [1], in [2], in [3], in assay [4], in assay [5] and in assay [6]. For the same compound, the call in [8] and in assay [9] was inactive.

For the compound `Cc1cccc(C)c1NC(=O)CN1CCCC1=O`, the result in [1], in [2], in assay [4], in [5], in [6] and in [7] was inactive. For the same compound, the compound was called inactive in assay [8] and in assay [9].

As to `c1ccc2sc(SNC3CCCCC3)nc2c1`, the call in assay [1], in [2], in [3], in [4], in [5] and in assay [7] was inactive. Besides, in [8], the call was inactive. Further, the half-maximal activity concentration (AC50) in assay [6] is 159 µM (active).

Take `CC(c1ccc(O)cc1)c1ccc(O)cc1`: the half-maximal activity concentration (AC50) is 0.701 µM (active) in assay [1] and 137 µM (active) in assay [2]. In addition, the compound was classed as inactive in assay [3], in assay [4], in assay [5], in assay [6], in [8] and in [9].

With `OC[C@@H](O)[C@H]1O[C@@H]2O[C@H](C(Cl)(Cl)Cl)O[C@@H]2[C@H]1O`, the call in [1], in assay [2], in assay [3], in assay [4], in assay [5] and in [6] was inactive. Moreover, the result in assay [8] and in assay [9] was inactive.

As for `O=S(=O)(c1ccc(Cl)cc1)c1cc(Cl)c(Cl)cc1Cl`, the compound was called inactive in assay [1], in assay [2], in assay [3], in assay [4], in [5] and in assay [6]. Also, the call in [8] was inactive. For the same compound, the AC50 in [7] was 19.3 µM (active).

For `Nc1c(Oc2ccccc2)cc(O)c2c1C(=O)c1ccccc1C2=O`, the compound was classed as inactive in [1], in assay [2], in assay [4], in [5], in [6] and in assay [7]. Also, the call in assay [8] and in [9] was inactive.

In the case of `NC(=O)CCl`, the compound was called inactive in assay [1], in [2], in [3], in [4], in assay [5] and in assay [6]. For the same compound, the result in assay [7], in [8] and in [9] was inactive.

In the case of `CCCCCCCCCCCCOS(=O)(=O)O`, the result in [2], in [4], in [5], in assay [6] and in assay [9] was inactive.

For the compound `CNC(=O)O/N=C/C(C)(C)S(C)(=O)=O`, the call in [1], in [2], in assay [3], in assay [4], in assay [5] and in assay [6] was inactive. Also, the outcome in assay [8] and in [9] was inactive.

For `Brc1ccc(Br)cc1`, the compound was classed as inactive in [2], in [3], in assay [4], in assay [5], in assay [6] and in assay [7]. In assay [9], the call was inactive.

Take `O=C(CCl)Nc1ccccc1`: the compound was classed as inactive in assay [1], in [2] and in assay [3]. Besides, the AC50 is 83.2 µM (active) in [4]; 161 µM (active) in assay [5]; 25.5 µM (active) in assay [6]; 54.4 µM (active) in assay [7]; 177 µM (active) in assay [8]; 54.9 µM (active) in assay [9].

Regarding `C[C@H]1C(=O)O[C@@H]2CCN3CC=C(COC(=O)[C@](C)(O)[C@]1(C)O)[C@H]23`, the result in [1], in [2], in assay [4], in [5], in assay [6] and in assay [7] was inactive.
